Screening results deposited in PubChem by several laboratories.
Cav3 T inh: blocks human Cav3.2 T-type calcium channel; 100,000 compounds, 4% hits; B-score at 10 µM; Cav3.2-expressing cells, Fluo-4 calcium fluorescence FDSS; active compounds read low; O95180;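 active = single-dose well whose peak fluorescence ratio is a statistical outlier from its plate by either plate-standardised score or position-corrected B-score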
CYP2C9 act: activators of human CYP2C9; recombinant CYP2C9, luciferin-H conversion, luminescence; active compounds read high; factor 1 = untreated enzyme, 0 = blocked; 96,000 compounds, 1.4% hits; P11712; AID 1024; activation factor at 5 µM;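 active = activation factor of 2 or more for CYP2C9 at a 5 µM dose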
CYP2C19 activ: cytochrome P450 2C19 (human) activation | P33261 | recombinant CYP2C19, luciferin-H EGE luminescence; active compounds read high; 0 = fully inhibited enzyme, 1 = untreated enzyme | activation factor at 5 µM | 96,000 tested, under 10 active;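 active = activation factor of at least 2 at 5 µM in the primary screen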
Target sequence (P33261 whole entry, looked up): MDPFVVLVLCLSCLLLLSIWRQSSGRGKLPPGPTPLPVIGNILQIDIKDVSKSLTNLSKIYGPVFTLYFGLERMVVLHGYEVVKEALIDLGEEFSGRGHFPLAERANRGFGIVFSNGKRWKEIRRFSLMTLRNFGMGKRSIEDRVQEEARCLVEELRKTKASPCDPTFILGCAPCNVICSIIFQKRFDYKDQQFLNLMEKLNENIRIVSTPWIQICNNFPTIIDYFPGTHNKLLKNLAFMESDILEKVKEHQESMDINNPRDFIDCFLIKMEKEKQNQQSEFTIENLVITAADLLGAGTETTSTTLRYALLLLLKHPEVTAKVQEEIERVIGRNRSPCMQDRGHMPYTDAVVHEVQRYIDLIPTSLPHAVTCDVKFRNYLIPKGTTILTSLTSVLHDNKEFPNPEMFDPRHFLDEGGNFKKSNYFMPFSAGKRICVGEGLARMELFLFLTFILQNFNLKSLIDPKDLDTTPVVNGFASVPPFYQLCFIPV
CYP2C9 inh: human CYP2C9 inhibition | CYP2C9 Supersomes, luciferin-H conversion, luminescence | AID 777 | 96,000 compounds, 20% hits | inhibition, % at 5 µM;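 active = blocking of liver enzyme CYP2C9 beyond about 50% at 5 µM, limit read from the data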
CYP2C19 inhib: inhibitors of human CYP2C19 | P33261 | CYP2C19 Supersomes, luciferin-H EGE luminescence, 30 min | inhibition, % at 5 µM | 96,000 compounds, 21% hits;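 active = CYP2C19 inhibition above a set limit at 5 µM in the primary screen, cut at about 50% in these data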
A number is an active result; 0 = inactive; - = no result shown. Most compounds without a hit are left out; they make up all but 27% or so of the library.

SMILES	Cav3 T inh	CYP2C9 act	CYP2C19 activ	CYP2C9 inh	CYP2C19 inhib
COC(=O)CCCCCc1ccc(C(C)=O)s1	0	0	0	0	0
CC(C)(C)n1nc2c(c1NC(=O)Cc1cccc3ccccc13)CS(=O)C2 (stereo unspecified)	0	0	0	0	0
CC(C)C1Cc2c(sc3[nH]c(=S)n(Cc4ccccc4)c(=O)c23)CO1 (stereo unspecified)	0	0	0	77	0
O=C(Nc1ccc2c(c1)OCCO2)c1ccc(Br)o1	0	0	0	0	0
Cc1ccc(CN2CCNC2=O)cc1	0	0	0	0	0
COc1ccc(C2C=C(c3ccc(Br)s3)Nc3ncnn32)cc1OC (stereo unspecified)	-8.7	0	0	50	98
CCC(C)NC(=O)CSc1nnc(-c2ccoc2C)n1CC1CCCO1 (stereo unspecified)	0	0	0	0	0
O=C(Nc1cccc(Cl)c1Cl)c1ccncc1	0	0	0	68.6	89.8
CCCCCCn1c(COc2ccccc2F)nnc1SCC(=O)N1c2ccccc2NC(=O)C1(C)C	-5.9	0	0	0	0
O=C(NC1CCCCC1)C(c1ccc2ncccc2c1)N(Cc1ccc(F)cc1)C(=O)c1ccc2c(c1)OCCO2 (stereo unspecified)	-	0	0	0	0
CC1(C)Cc2c(c(N3CCOCC3)nc3snc(NC(=O)c4ccccc4)c23)CO1	0	0	0	88.1	0
COC(=O)C1=C(C(=O)OC)[C@@H]2Nc3ccccc3[C@@]23C[C@@H](C(=O)OC)N(C(=O)CC(C)C)C3=N1	0	-	-	-	-
Cc1cccc(NS(=O)(=O)c2ccc(Oc3ccccc3)cc2)n1	0	0	0	0	83
Cc1ccc2c(c1)nc(NCCO)n2C	0	0	0	0	0
CCCC(c1nnnn1Cc1cccs1)N1CCN(c2nc3ccccc3s2)CC1 (stereo unspecified)	0	0	0	0	0
O=C(C1CC2CCC1C2)N1CCN(Cc2ccc3c(c2)OCO3)CC1 (stereo unspecified)	0	0	0	0	58.3
COc1cccc(C(=O)Nc2ccc(S(=O)(=O)NCc3ccco3)cc2)c1	0	0	0	0	0
COc1ccnc(NCc2cccnc2)c1C#N	0	0	0	0	0
N/C(Cc1ccc([N+](=O)[O-])cc1)=N\OC(=O)C(c1ccccc1)c1ccccc1	-3.4	0	0	54	0
CCN(CC)CCn1c(O)c(N=O)c2ccccc21	0	0	0	0	0
CC1(C)CC(=O)c2cnc(N3CCc4ccccc4C3)nc2C1	0	0	0	0	0
CC(=O)N1N=C(c2cccc([N+](=O)[O-])c2)OC1c1ccc(Cl)cc1Cl (stereo unspecified)	0	0	0	78	73
CCOC(=O)c1cnc2ccc(C)cc2c1Nc1ccc(N2CCOCC2)cc1	0	0	0	81	78
CC(C)CC(c1nnnn1Cc1ccccc1)N1CCC(C(N)=O)CC1 (stereo unspecified)	0	-	-	-	-
O=C(CSc1nc2ccccc2c(=O)n1-c1ccccc1)NCc1ccco1	0	0	0	0	0
SMILES	Cav3 T inh	CYP2C9 act	CYP2C19 activ	CYP2C9 inh	CYP2C19 inhib
CSc1ccccc1NC(=O)c1cc(-c2cccs2)on1	0	2.7	0	0	0
CCc1nccn1C(=O)c1cnn2c(C(F)F)cc(-c3ccccc3)nc12	0	0	0	0	0
O=C(O)CSc1ncnc2c1oc1ccccc12	0	0	0	0	0
CC(Sc1nc2ccc(Br)cc2[nH]1)C(=O)O (stereo unspecified)	0	0	0	0	0
CCn1nc([N+](=O)[O-])c(C(C#N)c2nc3cc(C(F)(F)F)ccc3s2)c(Cl)c1=O (stereo unspecified)	-5.2	0	0	0	0
C=C(C)CSc1nc(C)c(Cc2ccccc2)c(=O)[nH]1	0	0	0	0	0
C[C@@H]1C[C@H]2[C@@H]3CCC4=CC(=O)C=C[C@]4(C)[C@@]3(F)[C@@H](O)C[C@]2(C)[C@H]1C(=O)CO	0	-	-	-	-
CC12CCC(C(=O)N3CCN(C(c4ccccc4)c4ccccc4)CC3)(OC1=O)C2(C)C (stereo unspecified)	0	0	0	86	0
O=C(NCc1ccc2c(c1)OCO2)C1CCCN(S(=O)(=O)c2cccc3cccnc23)C1 (stereo unspecified)	0	0	0	0	0
COc1ccc(Sc2ccccc2CN(C)C)cc1OC	0	0	0	0	57
CCN(CC)C(=O)C1CCN(S(=O)(=O)c2ccc(C3CNC(=O)C3)cc2)CC1 (stereo unspecified)	0	0	0	0	0
COc1ccc(C(=O)SC2=NCCS2)cc1OC	0	2.1	0	0	0
Cc1cc(NC(=O)Cn2nc3c(cc2=O)CCCC3)ccc1Br	-6.16	0	0	0	88.0
Cc1ccc(C)c(NC(=O)CSc2nc(C)cc(C)c2C#N)c1	0	-	-	-	-
CC1Cc2ccccc2N1C(=O)CSc1nnnn1C(C)C (stereo unspecified)	0	0	0	52	0
CCn1cc([N+](=O)[O-])c(C(=O)Nc2ccc3c(c2)OCCO3)n1	0	0	0	0	0
CCOC(=O)/C(=C\c1cccnc1)C(=O)c1cc(C(C)=O)c(Nc2ccccc2)s1	4.14	0	0	99.8	65.0
Cc1ccc(NCC(=O)N/N=C/c2ccc(OC(=O)c3ccco3)cc2)cc1	0	0	0	0	0
CCOC(=O)CNc1c(-c2ccccc2)nc2ccc(Cl)cn12	0	0	0	0	58
Cc1cccc(C)c1-n1c(C)cc(/C=C2\NC(=O)NC2=O)c1C	-6.8	-	-	-	-
CCCCCc1c(C)nc(Nc2nc(C)c3cc(OC)ccc3n2)[nH]c1=O	-3.79	0	0	0	0
N=c1c(C(=O)NCc2ccco2)cc2c(=O)n3ccccc3nc2n1Cc1ccc(Cl)cc1	0	0	0	64	0
CCOC(=O)N1CCC(N(C(=O)Nc2ccccc2)C(C)CC)CC1 (stereo unspecified)	0	0	0	0	0
O=C(Nc1ccccc1)c1ccc(NCc2cccnc2)c(S(=O)(=O)N2CCOCC2)c1	0	0	0	55.9	53.7
CC(=O)NCCc1nc2ccccc2n1Cc1ccccc1	0	0	0	0	58.9
SMILES	Cav3 T inh	CYP2C9 act	CYP2C19 activ	CYP2C9 inh	CYP2C19 inhib
O=C(NCc1ccccn1)C1CCN(S(=O)(=O)c2cnc[nH]2)CC1	0	0	0	0	0
Cc1cccc(NC(=O)CN2C(=O)COc3ccc(Cl)cc32)c1	0	0	0	0	72
O=C1C=C(c2ccccc2)OC(=O)C1C(=O)c1ccccc1 (stereo unspecified)	0	-	-	-	-
COc1ccc(NC(=O)CN2CCCCC2)cc1	0	0	0	0	76.6
Cc1nn(CC#N)c(=O)n1-c1cccc(F)c1	0	0	0	0	0
CCCCCCn1c(CN2CCN(C(=O)OCC)CC2)nc2c1c(=O)n(C)c(=O)n2C	0	-	-	-	-
CN1CCN(C(=O)c2ccc(N(Cc3ccccc3Cl)S(C)(=O)=O)cc2)CC1	0	0	0	0	0
CCOC(=O)c1ccc(NC(=S)NCCc2ccccc2)cc1	0	0	0	66	0
